GSTO1 inh: counter-screen for RBBP9 inhibitors: inhibitors of human GSTO1; recombinant GSTO1, activity-based probe fluorescence polarization; actives 1.1% (n = 300,000); inhibition, % at 5.96 µM; AID 1974;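 active = inhibition above the campaign mean inhibition plus 3 SD, cut at about 35% in these data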;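 note: 0% = GSTO1-1 with DMSO and 100% = wells lacking GSTO1-1 enzyme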
PREPL inh: human PREPL enzyme inhibition; Q4J6C6; recombinant PREPL, fluorescence polarization activity-based probe; inhibition, % at 5.96 µM; actives 0.68% (n = 320,000); AID 2751; in the data active = inhibition above about 43%;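 note: 0% = enzyme with DMSO and 100% = wells lacking enzyme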
Target sequence (Q4J6C6 whole entry, looked up): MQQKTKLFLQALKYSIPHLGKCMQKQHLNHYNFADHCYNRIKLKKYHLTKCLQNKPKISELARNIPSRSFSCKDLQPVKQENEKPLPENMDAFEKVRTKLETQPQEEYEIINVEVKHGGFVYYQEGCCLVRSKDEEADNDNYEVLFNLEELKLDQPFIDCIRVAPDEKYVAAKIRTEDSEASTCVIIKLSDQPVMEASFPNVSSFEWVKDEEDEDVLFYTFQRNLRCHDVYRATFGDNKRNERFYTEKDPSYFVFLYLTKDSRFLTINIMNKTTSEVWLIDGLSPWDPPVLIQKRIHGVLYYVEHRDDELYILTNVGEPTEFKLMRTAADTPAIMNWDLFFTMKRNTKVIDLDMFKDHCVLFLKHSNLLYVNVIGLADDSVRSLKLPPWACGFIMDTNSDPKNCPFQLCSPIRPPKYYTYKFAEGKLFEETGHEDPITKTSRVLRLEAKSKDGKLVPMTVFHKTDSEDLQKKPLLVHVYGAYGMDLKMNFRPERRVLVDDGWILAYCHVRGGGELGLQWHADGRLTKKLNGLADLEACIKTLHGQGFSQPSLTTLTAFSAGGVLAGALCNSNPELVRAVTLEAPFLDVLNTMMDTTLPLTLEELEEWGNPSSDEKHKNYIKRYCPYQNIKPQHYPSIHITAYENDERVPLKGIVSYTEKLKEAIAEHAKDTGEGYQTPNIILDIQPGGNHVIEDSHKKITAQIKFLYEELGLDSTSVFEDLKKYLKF
Fam108B counter: Fam108B inhibition, counter-screen for RBBP9 inhibitors. inhibition, % at 9.51 µM. recombinant Fam108B, FP-Rh probe fluorescence polarization. actives 0.33% (n = 300,000);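 active = inhibition above the screen mean inhibition plus 3 SD, computed separately per campaign, cut at about 18% in these data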;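 note: inhibitors lower polarization as less probe binds the enzyme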
LYPLA1 inh: LYPLA1 (human) inhibition in PME1 counter-screen; actives 0.16% (n = 320,000); O75608; inhibition, % at 5.9 µM; AID 2174; recombinant LYPLA1, FP-Rh probe fluorescence polarization;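 active = inhibition above the mean of all tested compounds plus 3 SD, set per campaign, cut at about 14% in these data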;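 note: inhibitors block serine hydrolase probe labeling of LYPLA1 so polarization falls; 0% = enzyme with DMSO and 100% = wells lacking LYPLA1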
LYPLA2 counter: counter-screen for PME1 inhibitors: inhibitors of human LYPLA2; recombinant LYPLA2, FP-Rh probe fluorescence polarization; inhibition, % at 5.9 µM; O95372; AID 2177; actives 0.38% (n = 320,000);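 active = inhibition above the screen-wide mean plus 3 SD, limit set per campaign, cut at about 26% in these data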;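 note: 0% = LYPLA2 with DMSO and 100% = wells lacking LYPLA2 enzyme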
PME-1 inh: PME-1 (human) inhibition; inhibition, % at 5.9 µM; AID 2130; recombinant PME-1, FP-Rh probe fluorescence polarization; Q9Y570; actives 0.53% (n = 320,000);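 active = inhibition above the campaign mean of all compounds plus 3 SD, cut at about 26% in these data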;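 note: competitive labeling of PME-1 active site by serine hydrolase directed probe; 0% = PME-1 with DMSO and 100% = wells lacking PME-1 enzyme; inhibitors block probe labeling so polarization falls and inhibition rises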
LYPLA2 conf: counter-screen for PME1 inhibitors: confirmation of human LYPLA2 inhibitors; actives 72% (n = 1,100); recombinant LYPLA2, FP-Rh probe fluorescence polarization; shares compounds with LYPLA2 counter; inhibition, % at 5.9 µM;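 active = mean inhibition across replicates above the hit cutoff set in the primary screen, cut at about 26% in these data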;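 note: blocked labeling of the enzyme by serine hydrolase FP-Rh probe lowers polarization; 0% = enzyme with DMSO and 100% = wells lacking LYPLA2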
LYPLA2 ABPP: blocks human acyl-protein thioesterase 2 in gel ABPP | actives 30% (n = 150) | shares compounds with LYPLA2 counter | rhLYPLA2 in mouse brain proteome, gel ABPP FP-Rh | AID 652029 | inhibition, % at 20 µM;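 active = inhibition of LYPLA2 enzyme probe labeling above about 50%, limit read from the data; inactive = inhibition below that limit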;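 note: loss of FP-Rh probe labeling of the LYPLA2 gel band measured as band density; 0% = DMSO only control band and 100% = blank gel background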
Starred values were filed as active, the others as inactive; x = not tested or not shown. Shown are actives, neighbours in structure and some others; about 2% of the full set was active somewhere.

SMILES | GSTO1 inh | PREPL inh | Fam108B counter | LYPLA1 inh | LYPLA2 counter | PME-1 inh | LYPLA2 conf | others
CCOc1ccc(C(=O)Cn2cnc3ccccc3c2=O)cc1 | 5.6 | -11.4 | -0.8 | 3.2 | 33.8* | -5.8 | 23.0
CCN=C1SC(C(=O)Nc2cccc(Br)c2)CC(=O)N1CC (centres undefined) | 0.7 | 5.0 | 3.1 | -0.4 | 26.4* | -2.4 | 25.9*
CC(=O)C(Cc1ccccc1)NC(=O)CN(C)Cc1ccccc1Cl (centres undefined) | 0.9 | 9.6 | -0.6 | 2.7 | 1.8 | 1.1 | x
COc1cccc(CN2CC(C(=O)NCCc3ccc(C)s3)CCC2=O)c1 (centres undefined) | 1.2 | 4.3 | 4.1 | 0.0 | -0.7 | 7.1 | x
O=C(C1CCN(S(=O)(=O)c2cccnc2)CC1)N1CCN(c2ccc(Cl)cc2)CC1 | 6.0 | 6.2 | 1.2 | 3.3 | 38.0* | 5.4 | 41.8*
O=C1CC(N2CCC(c3nc4ccccc4o3)CC2)C(=O)N1c1ccc(Cl)c(C(F)(F)F)c1 (centres undefined) | -1.5 | 17.4 | 2.1 | -1.1 | 27.3* | -3.6 | 32.8*
COc1ccc(N2CCN(C(=O)C3CCN(S(=O)(=O)c4ccccc4)CC3)CC2)cc1 | 5.4 | 4.5 | 1.8 | -1.9 | 37.5* | 19.4 | 44.1*
CNC[C@@H]1Oc2ccc(NC(=O)Nc3ccccc3)cc2C(=O)N([C@@H](C)CO)C[C@H]1C | x | 4.3 | x | x | x | x | x
Cc1cc(C)cc(Oc2coc3cc(OC(=O)c4cccs4)ccc3c2=O)c1 | 16.6 | 20.3 | -9.3 | 2.1 | 28.7* | -0.7 | 18.2
COc1cc2c(cc1OC)C(c1cccs1)N(C(=O)c1cccc(S(=O)(=O)N(C)C)c1)CC2 (centres undefined) | 1.9 | 4.1 | -1.2 | -0.1 | 5.7 | 15.0 | x
CCN(CC(=O)Nc1c(F)cccc1F)C(=O)c1ccc(N2CCCCC2)c([N+](=O)[O-])c1 | -4.1 | 4.2 | 2.6 | 1.5 | 4.9 | -9.1 | x
O=C(Nc1ccc(S(=O)(=O)N2CCOCC2)cc1)c1cc(S(=O)(=O)N2CCOCC2)ccc1Cl | 0.8 | 2.2 | 0.8 | 7.7 | 39.5* | -2.1 | 38.5*
O=C(Cn1nc(Cl)nc1Cl)c1ccc([N+](=O)[O-])cc1 | 5.4 | 4.3 | -0.4 | 0.1 | 13.3 | 3.4 | x
COc1ccc(-c2cc(C)no2)cc1S(=O)(=O)N1CCN(c2cccc(C)c2)C(C)C1 (centres undefined) | 6.8 | 2.9 | 0.1 | -3.8 | 31.7* | -1.9 | 31.5*
CCN1C(=O)CC(C(=O)Nc2ccc(F)cc2)SC1=Nc1ccc2c(c1)OCO2 (centres undefined) | 0.0 | 14.0 | 3.6 | 2.1 | 35.5* | 4.0 | 3.3
O=C(C1CCN(S(=O)(=O)c2ccccc2)CC1)N1CCN(c2ccccc2)CC1 | 4.9 | 2.5 | 4.6 | 1.3 | 10.2 | 20.6 | x
Cc1ccc(Oc2coc3cc(OC(=O)c4cccs4)ccc3c2=O)cc1 | -4.7 | 38.6 | -5.5 | 1.5 | 48.1* | -5.5 | 43.8*
Cc1cc(C)cc(OCC(O)CN2CCC(CN3C(=O)c4cccc5cccc(c45)C3=O)CC2)c1 (centres undefined) | -2.8 | 17.1 | -1.6 | 8.6 | 46.0* | -0.7 | 48.8*
O=C(CN1C(=O)NC2(CCCCCC2)C1=O)c1cccs1 | x | 1.4 | x | -2.7 | -0.6 | -3.2 | x
CC(C)c1ccc(NC2=NCC(=O)N2Cc2cccs2)cc1 | -1.7 | 5.7 | 0.4 | -1.6 | 33.9* | -0.8 | 26.4*
COc1cc(/C=C2\SC(=S)N(CC(=O)O)C2=O)ccc1OC(=O)c1ccco1 | -220.4 | 24.3 | -49.3 | -31.6 | -60.6 | -76.6 | x
CCc1ccc(C(=O)Cn2cnc3cc([N+](=O)[O-])ccc3c2=O)cc1 | -8.6 | 35.0 | 3.2 | -1.2 | 45.9* | -0.6 | 37.3*
Cc1cccc(Cn2nnc3c2C(=O)c2ccccc2C3=O)c1 | 24.2 | 4.1 | 12.9 | 0.7 | -0.1 | -1.2 | x
Cc1cc2c(SCC(=O)NC3CCCC3)ncnc2s1 | 4.0 | -2.6 | 2.0 | 0.7 | -4.6 | -4.6 | x
O=C(COC(=O)c1cncc(Br)c1)NCc1ccc(Cl)cc1 | 2.4 | -6.0 | -2.0 | -0.3 | 27.0* | -2.1 | 0.1
SMILES | GSTO1 inh | PREPL inh | Fam108B counter | LYPLA1 inh | LYPLA2 counter | PME-1 inh | LYPLA2 conf | others
C=CCOc1c(CNc2ccc3[nH]c(=O)[nH]c3c2)cccc1OC | 5.4 | 13.6 | -4.2 | 3.2 | 2.7 | 0.3 | x
COc1ccc(N2CCN(C(=O)CN(C)S(=O)(=O)c3cccs3)CC2)cc1 | 0.8 | 5.3 | 0.0 | 4.5 | 28.5* | -7.9 | 36.2*
O=Cc1cccc(Oc2ncccn2)c1 | 2.1 | 9.2 | 4.0 | 1.9 | 11.4 | -3.6 | x
CCCCCCCCCC(=O)Nn1cnc2ccccc2c1=O | -1.6 | -0.7 | -0.7 | 1.7 | 70.9* | -2.1 | 75.0* | LYPLA2 ABPP=52.0*
COc1ccc(-c2nc3ccccc3nc2-c2ccc(OC)c(OC)c2)cc1OC | 1.9 | -3.5 | 3.9 | -6.5 | 1.6 | -0.5 | x
NS(=O)(=O)c1ccc(Nc2nc(-c3ccc(F)cc3)cs2)cc1 | -0.1 | 13.2 | 3.0 | -3.9 | -4.8 | 7.0 | x
CCCCC(=O)NC(c1ccc(OC)c(OC)c1)c1c(O)ccc2ccccc12 (centres undefined) | 0.0 | 7.9 | -3.2 | -1.8 | -2.5 | 6.4 | x
CCc1ccc(OCC(O)CN2CCC(CN3C(=O)c4cccc5cccc(c45)C3=O)CC2)cc1 (centres undefined) | 7.1 | -19.7 | -0.6 | -2.9 | 29.2* | 5.1 | 29.2*
Cc1ccc(Cn2c(C(C)Nc3nc(-c4ccc(F)cc4)cs3)nc3cc(C(F)(F)F)ccc32)cc1 (centres undefined) | 1.1 | 5.7 | 1.2 | -1.5 | -5.6 | 7.3 | x
O=[N+]([O-])c1ccccc1/C=C\C=N\N1CCN(c2ccccc2)CC1 | 6.3 | 18.0 | 0.7 | 9.5 | 40.0* | -4.3 | 36.1*
COc1cccc(C(=O)NCC2CCN(c3ccc(S(=O)(=O)N4CCOCC4)cc3)CC2)c1 | -3.4 | -1.9 | -0.1 | 0.1 | 29.3* | -3.2 | 19.9
CC(C)(C)c1cc(C(=O)Nc2cccnc2)cc(C(=O)Nc2cccnc2)c1 | -12.2 | 4.5 | 2.3 | -6.2 | -8.6 | -9.1 | x
O=C(CSc1ccccc1)N1CCCC(N2CCN(c3cccc(Cl)c3)CC2)C1 (centres undefined) | -8.9 | -1.1 | -3.1 | 9.1 | 69.3* | 5.5 | 64.0* | LYPLA2 ABPP=48.0
Cc1ccc([C@H]2C(C(=O)O)=CC[C@@H](c3ccc(C)cc3)N2S(=O)(=O)c2ccccc2C)cc1 | x | -1.6 | x | x | x | x | x
Cc1c(Nc2ccc3nonc3c2[N+](=O)[O-])c(=O)n(-c2ccccc2)n1C | 13.0 | 0.4 | -1.8 | -0.7 | 31.6* | -2.7 | 36.6*
O=C(Cn1cnc2ccccc2c1=O)c1ccc(OC(F)F)cc1 | 5.6 | 1.2 | 2.0 | 0.1 | 52.0* | -5.6 | 66.8* | LYPLA2 ABPP=70.0*
O=C(C[n+]1ccccc1)N/N=C/c1ccccc1[N+](=O)[O-] | -2.3 | 0.8 | -2.3 | 1.2 | 0.0 | 2.9 | x
CC(=O)c1ccc(NC(=O)C(C)N2CCN(C/C=C/c3ccccc3)CC2)cc1 (centres undefined) | 4.5 | -20.0 | -18.2 | 4.1 | 5.5 | 3.9 | x

Screens from PubChem BioAssay.
